Source: PubChem
D3 ag – D3 dopamine receptor (human) agonism | P35462 | D3R DiscoveRx beta-arrestin cells, luminescence, 90 min | max activation, % | actives 0.58% (n = 410,000); in the data active means max activation above about 30%; further: 0% is about no effect
Target sequence (P35462 whole entry, looked up): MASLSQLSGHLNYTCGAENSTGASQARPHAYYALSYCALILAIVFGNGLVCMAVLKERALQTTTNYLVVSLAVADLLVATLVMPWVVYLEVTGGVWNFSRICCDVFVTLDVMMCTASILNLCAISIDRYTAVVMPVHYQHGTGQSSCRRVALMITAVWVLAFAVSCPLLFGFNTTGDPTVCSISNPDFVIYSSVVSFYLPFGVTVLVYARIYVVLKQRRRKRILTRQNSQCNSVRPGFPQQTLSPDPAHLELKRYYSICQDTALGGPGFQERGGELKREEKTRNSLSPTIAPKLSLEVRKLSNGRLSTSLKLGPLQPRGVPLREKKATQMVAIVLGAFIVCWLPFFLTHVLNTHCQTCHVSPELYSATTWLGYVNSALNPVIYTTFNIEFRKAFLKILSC
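Agonist-mode cell screen: cells plated at 1500/well and incubated overnight at 37 °C, then exposed to library compounds for 90 min at 37 °C. Detection reagent was added for 30–60 min at room temperature, and luminescence was read.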
PI4K2A block – blocks human PI4K2A kinase activity; Q9BTU6; purified PI4K2A, ADP-Glo luminescence, 1 h; stronger effect = lower value; activity change, negative = inhibition, % at 76.9 µM; actives 0.13% (n = 420,000); in the data active means activity change below about -50%; inconclusive means mostly about -30% to -49%;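 further: -100% = wells without enzyme as full effect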
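In this quantitative HTS, ADP production by PI4K2A was quantified luminescently after 1 h at ambient temperature; 100 microM adenosine served as plate-quality control.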
DRD3 antagonist – D3 dopamine receptor (human) antagonism; actives 2.5% (n = 360,000); max response, negative = inhibition, %; AID 652054; D3R cells, DiscoveRx beta-arrestin luminescence, antagonist mode; stronger effect = lower value; in the data active means max response below about -50%; inconclusive means no clear call, values can overlap the other calls; further: on the % scale 0 is the no-effect control and ±100 the full control effect
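Cells expressing the human receptor were seeded at 1500 cells/well, incubated overnight at 37 degrees C in 5% CO2, then exposed to library compounds with dopamine controls for 90 minutes at 37 degrees C before luminescent detection.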
RGS4 inhibitor – blocks human RGS4-accelerated GTP hydrolysis; P49798; Transcreener GDP fluorescence polarization, RGS4-accelerated GTP hydrolysis; Potency, µM (titrated, usually from 114 µM), for the others: at the highest dose activity change, negative = inhibition, most hits filed as inhibitors; actives 0.039% (n = 390,000); AID 504845; active means well fitted inhibition curve with a large enough effect; inconclusive means small, poorly fitted or top-dose-only effect; inactive means no such curve, though single readings can be large or run the other way; further: potency means the concentration at half of the fitted maximal effect; on the % scale 0 is the no-effect control and ±100 the full control effect; nearly all actives have a fitted effect of over 75% in size
Target sequence (P49798 whole entry, looked up): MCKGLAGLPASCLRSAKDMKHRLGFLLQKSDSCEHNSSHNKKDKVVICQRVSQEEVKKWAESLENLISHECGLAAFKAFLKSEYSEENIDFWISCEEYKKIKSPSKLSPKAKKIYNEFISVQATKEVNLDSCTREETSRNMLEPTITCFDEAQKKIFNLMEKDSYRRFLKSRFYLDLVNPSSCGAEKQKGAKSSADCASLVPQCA
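MLSMR compounds (23 nl, pin-transferred) preincubated 10 min at room temperature with a 500nM (2x) first reagent, then RGS4 at 900nM (2x) plus Transcreener GDP mix added; fluorescence polarization (620/688 nm) read before and after 90 min at 30 °C.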
LDHA block – inhibitors of human lactate dehydrogenase A | AID 1347041 | purified LDHA, NADH/diaphorase-resazurin fluorescence; stronger effect = lower value | P00338 | activity change, % (values are at about 110 or 230 µM) | actives 0.15% (n = 480,000); in the data active means activity change below about -30%; inconclusive means mostly about -25% to -30%;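 further: plate controls were DMSO wells for no effect and wells without enzyme for full effect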
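LDH5 2 nM; NADH 0.06 mM, pyruvate 0.2 mM; 200 mM Tris pH 7.4, EDTA, Tween-20; 5 min RT. Detection: diaphorase 0.133 mg/mL + resazurin 37 µM, fluorescence ex540/em590 at 0 and 20 min; normalized to enzyme-free and DMSO wells.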
pAkt inh – blocks phosphorylation of Akt; Neuro2A IGF-stimulated pAkt S473 HTRF, 20 min; stronger effect = lower value; activity change, % for hits at 50 µM; actives 0.32% (n = 360,000); in the data active means activity change below about -80%; inconclusive means mostly about -51% to -80%; further: on the % scale 0 is the no-effect control and ±100 the full control effect
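Neuro2A cells in DMEM with 0.5% FBS, overnight at 37 deg C, given compound at single 50 µM final, then IGF (6 nM final) for 20 min at 37 deg C. Lysed; phospho-Akt Ser473 by HTRF after 24 h, 665/615 ratio.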
The depositor's hits bear a star; i = inactive; u = inconclusive; x = no result shown; [ ] = remark or other dose. A selection: hits, their analogues and other compounds. The true share with any hit is near 2.8%.

SMILES	D3 ag	PI4K2A block	DRD3 antagonist	RGS4 inhibitor	LDHA block	pAkt inh
COc1cc(CC(=O)NC2CCCC2)cc(OC)c1OC	x	x	x	x	-1.1	x
COc1ccc(CN2CCN(Cc3ccc(C)cc3)CC2)c(OC)c1	-38.4	0.5	-50.4*	-14.4%	-20.1	i
COc1ccc(CCC(=O)Nc2c(-c3ccc(N(C)C)cc3)[nH][nH]c2=O)cc1	-6.9	-64.2*	u	x	12.2	i
O=C(O)c1cccc(S(=O)(=O)N2CCC(n3nnc4cc(C(F)(F)F)ccc43)CC2)c1	-14.0	-3.2	-76.0*	-11.0%	-11.9	i
Cc1ccc2nc3c(c(N)c2c1)CCN3c1ccccc1	-5.9	2.6	-77.5*	19.9%	-10.4	i
COC(=O)CNc1nc(-c2ccccc2)c2cc(C)ccc2n1	x	x	x	x	5.8	x
Cc1ccc(-n2[nH]c(C)c(/C=N/c3ccccn3)c2=O)cc1	2.7	-0.6	15.4	-9.0%	1.8	i
Cc1nc(SCC(=O)Nc2ccc(F)cc2)c2oc3ccccc3c2n1	4.1	0.0	6.3	-5.9%	-4.6	-90.0%*
Cc1cccc(Nc2nc(-c3ccccn3)cs2)n1	-41.0	-1.8	-79.0*	-15.5%	9.2	i
COc1ccc(NC(=S)NC(NC(=O)C(C)C)C(Cl)(Cl)Cl)c([N+](=O)[O-])c1 (stereo not drawn)	-1.2	73.2	-69.4*	-1.7%	3.2	i
CCCN(Cc1cc2ccc(C)cc2[nH]c1=O)S(C)(=O)=O	x	x	x	x	0.8	x
CC(NC(=O)c1nccnc1N)c1cccc(Br)c1 (stereo not drawn)	x	x	x	x	2.1	x
CC(=O)NC1CC2CCCC(C1)N2Cc1ccc(C)cc1 (stereo not drawn)	-7.2	1.9	-113.1*	-14.6%	-7.7	i
CCC(C)(C)C1CCc2[nH]nc(C(=O)NCc3ccccn3)c2C1 (stereo not drawn)	4.3	-6.8	17.2	15.2%	-3.3	i
O=C(C1CCCN(Cc2cccc3ccccc23)C1)N1CCc2ccccc2C1 (stereo not drawn)	x	x	x	x	-8.5	x
COc1ccc(Cc2nnc(SCC(=O)NCCc3ccccc3)o2)cc1	2.3	-3.6	-7.0	14.7%	-1.5	i
CCC(C)(C)C1CCc2[nH]nc(C(=O)NCc3ccc(Cl)cc3)c2C1 (stereo not drawn)	0.5	1.0	-75.0*	-6.6%	-3.4	i
COC(=O)c1[nH]c2ccccc2c1NC(=O)CN1CCCCCC1	7.7	-0.9	-52.9*	-35.4%	-5.7	i
CCCCCCSc1ccc([C@H]2N[C@@](Cc3ccccc3)(C(=O)OC)[C@H]3C(=O)N(C)C(=O)[C@@H]23)cc1	-6.3	-2.5	-51.3*	4.0%	4.1	i
COc1ccc2c(CN3CCN(Cc4ccccc4)CC3)cc(=O)oc2c1	-20.0	-10.3	-68.1*	x	-0.2	i
CN(CCCNC(=O)c1ccccn1)CC(F)(F)F	x	x	x	x	-1.3	x
O=C1CCCCC(=O)[C@H](O)C[C@H](COCc2ccccc2)O1	90.9*	5.5	0.0	x	0.3	i
CC(=O)n1cc([C@H]2C=C(C(N)=O)O[C@@H](OCc3ccc(CO)cc3)C2)c2ccccc21	35.8*	-9.1	66.5	-21.8%	11.0	i
CSc1nc(-c2ccc(C)cc2)[nH]c1S(=O)(=O)c1ccccc1	-17.4	-11.9	u	16.5%	-18.4	-106.1%*
Cc1cc(C)n(CC(=O)c2cccc([N+](=O)[O-])c2)n1	-11.7	-11.0	-57.5*	-21.3%	-0.6	i
SMILES	D3 ag	PI4K2A block	DRD3 antagonist	RGS4 inhibitor	LDHA block	pAkt inh
CC(C)n1c(CN(C)Cc2ccccc2)nc2c1c(=O)n(C)c(=O)n2C	50.1*	-4.0	80.5	-22.4%	-5.6	i
CC(O)CNc1nc2c(c(=O)n(C)c(=O)n2C)n1CCc1ccccc1 (stereo not drawn)	-2.4	-0.4	-5.2	-33.3%	-6.6	-111.5%*
CCN(c1ccccc1)S(=O)(=O)c1ccc(Cl)c(NC(=O)CNCc2ccccc2OC)c1	-34.0	6.2	-65.7*	-3.9%	-15.6	i
CC(=O)N/N=C(/C)c1ccc(NC(=O)C2CC2)cc1	x	x	x	x	32.0	x
COc1cc(CNC(=O)N2CCN(Cc3ccc(Br)s3)CC2)ccc1OC(F)F	x	x	x	x	-6.3	x
C/C(=N/NC(=O)c1ccc(C(C)(C)C)cc1)c1ccccn1	-51.0	-1.6	-114.5*	5.8%	-4.3	i
CC(C)(CN1CCCC1)NS(=O)(=O)c1ccc(Cl)cc1	-13.3	1.2	0.0	10.7%	-2.7	i
CCOC(=O)N1C/C(=C\c2ccccc2)C(=O)/C(=C/c2ccccc2)C1	-2.9	15.2	-52.4*	-1.9%	-3.6	i
COc1cccc(N2C(=O)CC(c3c[nH]c4ccccc34)C2=O)c1 (stereo not drawn)	0.1	2.6	-13.6	1.4%	1.9	-102.5%*
COc1ccc(C(=O)C2CCCN(Cc3c(F)ccc(F)c3F)C2)c(OC)c1 (stereo not drawn)	-18.5	0.1	-21.3	8.5%	-2.0	i
COC(=O)c1ccc(NC(=O)C(NC(=O)c2ccc(OC)cc2)C(C)C)c(C)c1 (stereo not drawn)	x	x	x	x	3.2	x
Cc1ccc(S(=O)(=O)Nc2ccc3c(c2)nc(CCN2CCCCC2)n3C)cc1	-37.4	-9.8	-78.9*	-3.2%	-8.2	i
OC(CSc1ccccc1Cl)CN1CCN(c2ccc(F)cc2)CC1 (stereo not drawn)	-28.0	0.1	-81.4*	-8.2%	1.9	i
Cc1ccc(/C=N/NC(=O)c2c[nH]c3ccccc23)s1	-15.5	-3.0	-19.0	4.4%	0.0	i
Cc1cccc(Cn2cnc3c(nnn3Cc3ccc(F)cc3)c2=O)c1	1.3	-5.8	22.4	-2.9%	-4.6	i
CCCc1c(C)c2ccc(OCc3ccccc3)cc2oc1=O	x	x	x	x	-2.1	x
COCCNC(=O)c1cc(-c2ccc(C)cc2)nc2ccccc12	x	x	x	x	2.0	x
O=C(CSc1nc(Cl)nc2nc[nH]c12)Nc1cccc(Cl)c1	x	x	x	x	-35.0*	x
O=C(O)/C=C/c1cc(Br)c(OCc2ccccc2Cl)c(Br)c1	x	x	x	x	0.5	x
CCOC(=O)C1=C(Cc2ccc(F)cc2)C(=O)c2ccccc2C1=O	-25.5	-1.9	-99.8*	u	60.7	x
CCC(=O)NC1Cc2ccccc2C(c2ccccc2)C1 (stereo not drawn)	x	x	x	23.8µM*	x	x
O=S(=O)(Nc1ccc(-c2nc3cccnc3s2)cc1)c1cccs1	11.9	0.0	-14.4	12.0%	-15.9	i
